# PubChem BioAssay AID1476 (National Center for Advancing Translational Sciences (NCATS), 2009)
# Values joined by “and” are separate entries in the source; they are usually repeats but may differ in a detail not shown here. Identical values can stand only once. Hit rate of the full screen: of about 200,000 compounds, about 4,500 (2.2%) were called active. Another 12% or so got no clear call; they are omitted. The list comes from a sample in which actives are over-represented; it also holds similar structures and randomly drawn compounds. Unmarked numbers belong to inactive results. Calls come from the whole dose curve; as a rule, active = well fitted inhibition curve with a large enough effect; inconclusive = small, poorly fitted or top-dose-only effect, or effect the other way; inactive = flat fitted curve, though single readings scatter.
# Biological target: Cruzipain (Trypanosoma cruzi) (UniProt P25779)
# Assay: qHTS Assay for Promiscuous and Specific Inhibitors of Cruzain (without detergent); note: nearly all actives have a fitted effect of over 40% in size
# Settings: purified cruzain, Z-FR-AMC fluorescence, no detergent
# Experimental: Cruzain is a cysteine protease from the tropical parasite Trypanosoma cruzi. Dual qHTS experiment was performed against the NCGC compound collection in order to 1) identify novel inhibitors of the enzyme and 2) profile the compound collection for promiscuous inhibitors operating via colloidal aggregation (by performing detergent-free and detergent-containing comparison screens). Cruzain was assayed by the use of fluorogenic coumarin-based substrate Z-FR-AMC: proteolytic cleavage releases AMC, whose fluorescence is measured at 360 nm excitation and 450 nm emission. Purified cruzain was supplied by the labs of Prof. James McKerrow and Brian Shoichet, UC San Francisco.
# This assay had 0.00005% Triton X-100 concentration. See also releated assay "qHTS Assay for Promiscuous and Specific Inhibitors of Cruzain (with detergent)" with 0.01% Triton X-100.
# See following references for additional details:
# Assay Provider: Shoichet, Brian; University of California, San Fancisco
# Screening Center PI: Austin, C.P.
# Screening Center: NIH Chemical Genomics Center [NCGC]
# Buffer: 100 mM Sodium Acetate, pH 5.5, 5 mM DTT, Triton X-100 concentration: 0.01%.
# Buffer in columns 3 and 4 as negative control (no enzyme).
# Substrate solution: 2 uM final concentration of Z-FR-AMC (catalog number I-1160, Bachem) dispensed throughout the plate.
# Enzyme: 1.5 nM Cruzain final concentration in columns 1, 2, 5-48. Column 1 is neutral (100% activity). Column 2 contained titration of covalent inhibitor K11777, starting concentration 1 mM, then 1:2 dilution in duplicate).
# Three uL of enzyme or buffer were dispensed to 1536-well Greiner black solid bottom plates. Compounds and controls (23 nL) were transferred via Kalypsys PinTool. The plates were incubated for 15 min at room temperature, and then 1 uL of substrate solution was added to start the reaction. The plates were immediately transferred to and read 4 times every 30 seconds for 2 min on ViewLux High-throughput CCD imager (Perkin-Elmer) using 360 nm excitation and 450 nm emission fluorescence protocol. The fluorescence intensity difference between the third and the first time points (time lapse of 60 seconds) was used to compute reaction progress.
# Potency is the fitted concentration of half-maximal effect.
# Chain of Cruzipain (Trypanosoma cruzi) (P25779 123-467 limits assumed): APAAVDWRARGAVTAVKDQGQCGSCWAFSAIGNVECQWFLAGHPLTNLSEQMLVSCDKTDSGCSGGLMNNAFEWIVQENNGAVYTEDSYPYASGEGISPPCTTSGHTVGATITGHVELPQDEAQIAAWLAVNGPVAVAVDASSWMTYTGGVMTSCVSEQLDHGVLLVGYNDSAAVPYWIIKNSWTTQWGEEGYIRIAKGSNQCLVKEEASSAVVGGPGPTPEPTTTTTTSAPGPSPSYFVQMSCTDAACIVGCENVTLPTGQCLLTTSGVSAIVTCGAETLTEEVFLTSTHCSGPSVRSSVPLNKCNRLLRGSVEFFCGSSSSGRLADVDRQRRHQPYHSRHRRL
SMILES,"max response, negative = inhibition",Potency
C=C1c2cc(CC)ccc2NC(=O)N1c1ccc(C)cc1,-5.5%,–
Cc1cn(C)c(CC(=O)NCc2ccccc2)c1C(=O)O,-3.27%,–
Cc1ccccc1CN1CCC(CNC(=O)c2cc3ccc4cccnc4c3[nH]2)CC1,-9.74%,–
COc1cccc(CNCCSc2nnnn2C)c1OCc1ccccc1Cl,2.75%,–
O=C(c1cc2sccc2n1Cc1ccc(F)cc1)N1CCc2ccccc21,–,25.1 µM (active)
CC(=O)c1cccc(NC(=O)CSc2nc3c(c(=O)[nH]2)CCC3)c1,-3.06%,–
CC(CCCc1ccccc1)NC(=O)c1nn(-c2ccc(Cl)cc2)nc1CO (centres undefined),4.3%,–
O=C(CSc1ncc(-c2ccccc2)[nH]1)Nc1ccc(F)cc1F,8.99%,–
COc1cc(C2CC(=O)N3CN(Cc4ccccc4)CSC3=C2C#N)ccc1OCc1ccccc1 (centres undefined),–,15.8 µM (active)
O=S(=O)(c1ccccc1)c1nc(-c2ccc(Cl)cc2Cl)oc1N1CCCCC1,-16.2%,–
O=C(NC(=S)Nc1ccc(NC(=O)c2cccs2)cc1)c1ccc([N+](=O)[O-])cc1,–,12.6 µM (active)
CCOC(=O)c1[nH]c(C)c(CCC(=O)N2CCN(c3ccccc3)CC2)c1C,6.86%,–
CCOc1ccc(-n2c(SCC(=O)NCc3ccccc3)nc3n[nH]c(C)c3c2=N)cc1,6.06%,–
COC(=O)c1nc2ccccc2s1,-9.6%,–
Cc1ccc(-c2c3c(=O)n(C)c(=O)n(C)c3cn2-c2ccccc2O)cc1,12.7%,–
CC(C)(C)n1nnnc1C(c1ccc(Cl)cc1)N1CCSCC1 (centres undefined),-17.6%,–
CCN(CC)CCNC(=O)c1cc2c(=O)oc3ccc(C)cc3c2s1,-5.21%,–
COc1ccc(S(=O)(=O)NCc2cccn2Cc2cccc(C)c2)cc1Cl,6.08%,–
COc1ccc(C2=NN(C(=O)c3cccnc3)C(c3ccccc3)C2)cc1 (centres undefined),7.92%,–
COc1ccc2cc(CNc3ccc(OC)c(OC)c3)c(=O)n(CC(=O)Nc3ccccc3F)c2c1,13.9%,–
COCCCNC(=S)NC(=O)c1ccc([N+](=O)[O-])cc1,-9.94%,–
Cc1cccc(NC(=O)N2CCN(C)c3ncccc32)c1C,2.65%,–
COc1ccc(C2=NC(c3ccncc3)=Nc3ccc(Br)cc3N2)cc1,11.4%,–

SMILES,"max response, negative = inhibition",Potency
COC(=O)c1ccc(CSc2nc3ccccc3c(=O)n2-c2cccc(OC)c2)o1,–,25.1 µM (active)
c1ccc(CSc2nnc(-c3ccco3)n2Cc2ccccc2)cc1,-8.71%,–
COc1ccc(C2CC(c3cccs3)=NN2C(=O)COC(=O)c2cc3ccccc3cc2O)cc1OC (centres undefined),–,12.6 µM (active)
O=C(c1ccc(Cl)cc1)c1cnc(Nc2ccccc2)s1,–,15.8 µM (active)
CCS(=O)(=O)c1ncc(N(Cc2ccc(F)cc2)Cc2ccco2)c(C(=O)Nc2cc(C)ccc2C)n1,-19.1%,–
Nc1ccc(C(=O)OCC(=O)NC2CCCc3ccccc32)cc1[N+](=O)[O-] (centres undefined),-1.06%,–
CCOCCn1ccc2c(OCC(=O)NCc3ccc(C)cc3)cccc2c1=O,4.16%,–
COc1ccc(OCc2cccc(C(=O)N3CCCC3)c2)cc1,22.1%,–
Cc1ccc(NC(=O)CN2C(=O)C(c3ccc(F)cc3)=NC23CCCCCC3)c(C)c1,4.08%,–
CCOC(=O)c1cccc(NS(=O)(=O)c2cc(-c3cnc(C)o3)ccc2OC)c1,1.23%,–
COc1cccc(C(=O)c2cc3ccc(O)cc3oc2=O)c1,-3.19%,–
COc1ccc(-n2c(SCC(N)=O)nc3c(oc4ccccc43)c2=O)cc1,-4.62%,–
CC1(c2ccccc2)CC(C)(C)N(C(=O)c2cc([N+](=O)[O-])cc([N+](=O)[O-])c2)c2ccccc21 (centres undefined),–,25.1 µM (active)
O=C(NCCCc1ccccc1)c1ccc2c(c1)sc1nc(-c3ccc(F)cc3)cn12,4.05%,–
CSCCC(NS(=O)(=O)c1ccc2c(c1)oc(=O)n2C)C(=O)NCc1ccccc1 (centres undefined),-13%,–
COc1ccc(-c2cccc(NS(=O)(=O)c3cc(C)c(OC)c(C)c3C)c2)nn1,-5.81%,–
COc1cc(CNCCSc2nnnn2C)ccc1OCc1ccc(Cl)cc1Cl,8.01%,–
COc1ccc(-c2onc(C)c2C)cc1S(=O)(=O)NCC1CCN(Cc2cccc(F)c2)CC1,0.417%,–
O=C(Nc1nncs1)c1cccc(S(=O)(=O)N2CCCCC2)c1,0.0572%,–
N#CCSc1nc2c(c(=O)n1Cc1ccccc1)C1(CCCC1)Cc1ccccc1-2,–,12.6 µM (active)
CCc1ccc(NC(=O)CN2CCSc3ccc(S(=O)(=O)N4CCCC4)cc32)cc1,-26.3%,–
COc1ccc(C)cc1NC(=O)C(OC(=O)c1cccc(S(=O)(=O)N(C)c2ccccc2)c1)c1ccccc1 (centres undefined),–,7.94 µM (active)
O=C(CC(c1cccs1)N1Cc2ccccc2C1=O)Nc1ccc(F)cc1F (centres undefined),-15.6%,–

SMILES,"max response, negative = inhibition",Potency
Cc1ccc(OCCSc2nc(C)c(Cc3ccccc3)c(=O)[nH]2)cc1,-1.11%,–
CCOC(=O)c1cccc(NS(=O)(=O)c2cn(C)c(C)n2)c1,6.22%,–
CCOc1ccc(NC(=O)CSc2c3c(nc4ccccc24)CCCC3)cc1,1.83%,–
CCC(=O)N1CCc2cc(S(=O)(=O)NC(CC(C)C)C(=O)NCCc3cccc(C)c3)ccc21 (centres undefined),-3.67%,–
O=C(COC(=O)/C=C/c1cn(-c2ccccc2)nc1-c1cccnc1)Nc1ccc(Cl)cc1Cl,–,10 µM (active)
CCc1ccc(NC(=O)CN2C(=O)C(c3ccccc3)=NC23CCCCCC3)cc1,-25.9%,–
c1ccc(-c2nnc(SCc3nc4ccccc4[nH]3)o2)cc1,–,12.6 µM (active)
COc1cc(Br)cc2cc(S(=O)(=O)c3ccccc3)c(=O)oc12,-12.9%,–
COc1cc2c(=O)c(S(=O)(=O)c3ccc(C(C)C)cc3)cn(Cc3ccccc3C)c2cc1OC,19.9%,–
O=C(NCCc1ccccc1)c1ccc(OCCOc2ccccc2)cc1,–,20 µM (active)
COc1ccc(S(=O)(=O)Nc2ccc3c(c2)OCO3)cc1Cl,–,15.8 µM (active)
COc1ccc(CNC(=O)c2cc3c(s2)-c2ccccc2OC3)cc1,16.2%,–
Fc1ccc2nc(N3CCCCC3)sc2c1,2.08%,–
O=C(O)Cc1ccc(-c2ccccc2)cc1,-11.7% and 9.66%,–
CN(Cc1ccccc1)C(=O)c1cn(C)c2ccc(S(=O)(=O)N(C)C3CCCCC3)cc2c1=O,5.7%,–
O=C(Cn1cnc2c(nnn2Cc2ccc(F)cc2)c1=O)NCc1ccc2c(c1)OCO2,-6.08%,–
Cc1c(C2=CCN(S(=O)(=O)c3ccc(Cl)cc3)CC2)c2ccccc2n1C,–,31.6 µM (active)
O=C(c1cn(-c2ccccc2)nc1-c1cccnc1)N1CCCCC1,-0.942%,–
Cc1ccccc1CNC(=O)c1ccc(NC(=O)N2CCCCc3ccccc32)cc1,-9.89%,–
Cc1cccc(-c2nc(SCc3ccc(Br)cc3)n3[nH]c(=O)cc3n2)c1,-2.63%,–
COc1ccc(-c2[nH]c3c(c2-c2c(-n4cccc4)n(C)c(=O)n(C)c2=O)c(=O)n(C)c(=O)n3C)cc1,-3.26%,–
Cc1ccc(-c2csc(NC(=O)Cc3cccs3)n2)cc1C,-12.6%,–
COc1ccc(NC(=O)CNC(=O)Cn2ccc3ccccc3c2=O)c(OC)c1,10.4%,–

SMILES,"max response, negative = inhibition",Potency
CCCOC(=O)c1c(NC(=O)c2cc3nc(-c4ccc(OC)cc4)cc(C(F)(F)F)n3n2)sc2c1CCCC2,3.32%,–
COC(=O)CSc1nc(C2CC2)nc2ccccc12,-5.14%,–
Cc1ccccc1OCC(=O)NCC(=O)OCC(=O)c1ccc2ccccc2c1,–,10 µM (active)
O=c1cc(-c2ccccc2)n2c(SCc3ccccc3)nnc2[nH]1,-3.24%,–
Cc1cc(C)nc(N(C#N)CC(=O)Nc2ccccc2)n1,5.89%,–
C=CC(=O)c1ccc2ccccc2c1,–,2.51 µM (active)
CCOC(=O)c1c(NC(=S)NC(=O)/C=C/c2cccs2)sc(C)c1C,–,10 µM (active)
CCCc1ccc(OCc2ccc(C(=O)N/N=C/c3cccc([N+](=O)[O-])c3)o2)c(OC)c1,–,6.31 µM (active)
Cc1ccc2nc(/C(C#N)=C/c3ccccc3F)[nH]c2c1,-17.7%,–
O=C(CCC(=O)N1CC2CCCN2c2ccccc21)NCc1ccccc1Cl (centres undefined),-16.5%,–
Cc1ccc(C(=O)NNC(=O)c2cc3cc4ccccc4nc3s2)cc1,–,15.8 µM (active)
O=C(/C=C/c1ccccc1)Nc1nnc(SCC(=O)c2ccc3ccccc3c2)s1,–,6.31 µM (active)
COCCNC(=O)c1ccc2c(c1)N(Cc1cccc(Cl)c1)C(=O)c1ccccc1S2(=O)=O,9.95%,–
COc1ccc(OC)c2sc(N3CCN(C(=O)C4COc5ccccc5O4)CC3)nc12 (centres undefined),-0.959%,–
O=C(Nc1cccc(F)c1)c1ccc(S(=O)(=O)N2CCCC2)cc1,6.1%,–
COc1ccccc1-c1cc(C(=O)N2CCCCC2)no1,-9.93%,–
COc1ccccc1/C=C/c1nc(C#N)c(NC(C)c2ccccc2)o1 (centres undefined),-27.6%,–
O=C(NC1CC(=O)N(c2ccc(F)cc2)C1)c1ccc(S(=O)(=O)N2CCCC2)cc1 (centres undefined),8.64%,–
O=C(NCc1ccco1)c1cc2sccc2n1Cc1ccc(F)cc1,-11.7%,–
Cc1ccc(S(=O)(=O)NCCC(=O)Nc2ccc(C)c(Cl)c2)cc1C,-0.389%,–
